# Sampled rows, rich in hits. Any-hit rate of the full collection: about 0.37%.
# Rac1 act GTP bind – GTP binding modulators of activated mutant Rac1, primary screen, biochemical, bead-based flow cytometry, multiplex, fluorescent GTP. 190,000 tested, 0.11% active. GST-Rac1 activated beads; actives lie on both sides; 100% means binding = to untreated wells. percent activity (GTP binding), % at 10 µM;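 active means GTP binding at least 20 percentage points away from the 100% baseline, in either direction, so actives lie on both sides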
# Rab7 wt GTP bind – modulators of GTP binding to Rab7, primary screen, biochemical, wildtype, multiplex bead flow cytometry; Rab7 GTPase wild type (dog), Bodipy-FL-GTP binding; GST-Rab7 beads, fluorescent GTP binding; actives lie on both sides; untreated = 100%, excess cold GTP = 0%; GTP binding activity (percent of control), % at 10 µM; 190,000 tested, 0.055% active;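 active means fluorescent GTP binding to Rab7 beads changed by at least 20 points from the 100% baseline, either direction, mostly lower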;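 further: median green fluorescence of bound Bodipy-FL-GTP per Rab7 bead population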
# HRas wt GTP – modulators of GTP binding to HRas wildtype, primary screen, biochemical, bead-based flow cytometry, multiplex; GST-Ras wt beads, Bodipy-FL-GTP binding; actives lie on both sides; GTP binding activity, % at 10 µM; 190,000 tested, 0.14% active;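 active means GTP binding activity at least 20% away from the 100% baseline, either lowered as inhibitor or raised as activator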;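 further: 0% = unlabeled GTP competition control and 100% = no-compound control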
# Target sequence (P01112 whole entry, looked up): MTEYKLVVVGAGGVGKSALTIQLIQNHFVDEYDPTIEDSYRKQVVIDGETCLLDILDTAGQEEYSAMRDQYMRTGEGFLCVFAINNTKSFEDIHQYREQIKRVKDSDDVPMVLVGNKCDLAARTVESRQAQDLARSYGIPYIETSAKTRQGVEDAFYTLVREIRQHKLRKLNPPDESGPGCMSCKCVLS
# Rab2 wt GTP – modulators of GTP binding to Rab2A wildtype, primary screen, biochemical, dog, bead-based flow cytometry, multiplex; Ras-related protein Rab-2A (Canis lupus familiaris), P61105; GST-Rab2 wt beads, Bodipy-GTP binding; GTP binding activity, % at 10 µM; 190,000 tested, 0.19% active;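 active means GTP binding activity at least 20 points away from 100%, either lowered or raised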;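 further: 0% = beads with excess unlabeled GTP and 100% = no-compound control corrected for plate trend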
# Cdc42 wt – modulators of GTP binding to wildtype Cdc42, primary screen, biochemical, multiplex bead flow cytometry, Bodipy-GTP; 190,000 tested, 0.2% active; percent activity (GTP binding), % at 10 µM; AID 761, 2007; GST-Cdc42 beads; actives lie on both sides;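 active means percent activity GTP binding at least 20 points away from the 100% baseline, either down as inhibitor or up as activator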;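 further: median bead fluorescence of bound Bodipy-FL-GTP at 100 nM; 0% = excess unlabeled GTP control and 100% = no compound control; below 100% means less GTP binding so inhibitor and above means activator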
# Target sequence (P60953 whole entry, looked up): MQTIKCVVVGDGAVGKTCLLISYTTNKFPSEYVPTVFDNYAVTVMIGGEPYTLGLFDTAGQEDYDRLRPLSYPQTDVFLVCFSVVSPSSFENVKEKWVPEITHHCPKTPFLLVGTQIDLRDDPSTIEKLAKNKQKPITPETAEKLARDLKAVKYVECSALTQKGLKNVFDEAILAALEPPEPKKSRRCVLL
# Rac1 wt modul – wildtype Rac1 GTP binding modulators, primary screen, biochemical, GST-Rac1 beads, flow cytometry, multiplex | Ras-related C3 botulinum toxin substrate 1 (Homo sapiens), P63000 | fluorescent GTP binding; actives lie on both sides; 0 = cold GTP competed, 100 = untreated | GTP binding activity (% of control), % at 10 µM | 190,000 tested, 0.27% active;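 active means GTP binding activity at least 20 points away from the 100% control level, either lower or higher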
# Starred values were filed as active, the others as inactive; [ ] = another dose, or the depositor's remark.
SMILES,Rac1 act GTP bind,Rab7 wt GTP bind,HRas wt GTP,Rab2 wt GTP,Cdc42 wt,Rac1 wt modul
Cc1ccc(NC(=O)Nc2ccnc(-c3cccnc3)n2)cc1,86,87,67*,64*,65*,83
COc1ccccc1Nc1nccc(N(C)C)c1C#N,96,96,95,98,97,99
CC(=O)NC(Cc1cccc(F)c1)C(=O)NC1CCN(c2nnnn2-c2ccccc2)CC1 (stereo not given),97,92,96,97,99,97
N#CC(C#N)=C1C=CC=CN1/C(=C\c1ccccc1Cl)C(=O)c1ccccc1,82,97,86,88,78*,92
CCC(=O)Nc1cccc(NC(=S)NC(=O)c2ccccc2C)c1,95,101,97,96,95,95
O=c1c2ccccc2nc2c3ccccc3cnn12,83,83,77*,77*,78*,65*
Cc1cc(NS(=O)(=O)c2ccccc2)c(C)c(Cl)c1O,103,98,101,101,106,105
CCC(/C=C1\Sc2ccc(OC)cc2N1CC)=C\c1sc2ccc(OC)cc2[n+]1CCCS(=O)(=O)[O-],93,95,94,92,94,96
COCCNC(=S)Nc1cc(OC)c(OC)cc1C#N,80,86,67*,59*,60*,57*
COC(=O)C1=C(C)NC(=O)/C1=C\c1cc(C)n(-c2ccccc2C)c1C,99,102,101,100,102,102
COc1cc(C(=O)Nc2cccc3ncccc23)cc(OC)c1OC,96,102,99,102,100,103
O=C(O)/C=C\C(=O)Nc1cccc(C(=O)Nc2cccc(O)c2)c1,89,95,87,83,85,76*
C=CCC1(NCc2ccco2)CCN(CC)CC1,98,104,100,99,102,103
COc1ccc(CC(=O)c2ccccc2C(=O)O)cc1,131*[activator],125*[activator],126*[activator],130*[activator],140*[activator],143*[activator]
Cc1ccc(-n2c(=O)cc(N3CCN(C(=O)c4ccco4)CC3)[nH]c2=O)cc1,105,107,106,102,102,121*[activator]
COc1ccc(-c2cc(=O)c(C(=O)c3ccc(C)cc3)n[nH]2)cc1,105,110,100,99,95,121*[activator]
Cc1cc(C)c2c(n1)sc1c(O)cc(=O)[nH]c12,102,100,100,103,104,107
CCCCCn1c(N2CCOCC2)nc2c1c(=O)n(CC(N)=O)c(=O)n2C,99,105,105,106,110,104
O=C(CC(=O)c1ccccc1)Nc1cccnc1Cl,102,101,101,98,102,101
NC(=O)N=Nc1c(O)[nH]c2c(Br)cc(Br)cc12,87,83,78*,75*,75*,69*
O=S(=O)(Cc1ccccc1)N1CCc2ccccc21,96,98,95,37*,94,102
COc1ccc2c(C)nc(N/C(N)=N/S(=O)(=O)c3ccc(C)cc3)nc2c1,89,95,88,87,84,77*
COc1ccc([N+](=O)[O-])cc1NC(=S)NC(NC(=O)Cc1ccc(OC)c(OC)c1)C(Cl)(Cl)Cl (stereo not given),79*,90,57*,55*,54*,74*
COCCCNc1c2c3c(cccc3[nH]c1=O)C(=O)c1ccccc1-2,90,87,84,82,86,84
